Compound activity as filed in PubChem.
HIV RNase H inh-1 = blocks HIV-1 RNase H cleavage of RNA/DNA duplex. P04585. RT-RNase H RNA/DNA duplex cleavage, fluorescence. inhibition, % at 10 µM. 1.9% of 65,000 active; in the data active = inhibition above about 50%
HIV RNase H inh-2 = confirmation of HIV-1 reverse transcriptase RNase H inhibitors | shares compounds with HIV RNase H inh-1 | Recombinant RT RNase H, fluorescent RNA/DNA duplex cleavage | inhibition, % at 10 µM | 39% of 1,000 active; in the data active = inhibition above about 48%; inconclusive = no clear call, values can overlap the other calls
Starred values were filed as active, the others as inactive; u = inconclusive. The full list was thinned out, with hits kept by preference.

SMILES	HIV RNase H inh-1	others
c1ccc(Cn2nnc3c(Nc4ccc5c(c4)OCO5)nc(C4CC4)nc32)cc1	-24.3
Cc1ccc2cc3cc(C(=O)N4CCN(C(=O)c5ccco5)CC4)sc3nc2c1	55.1*	HIV RNase H inh-2=29.3
COc1cc(/C=N/n2c(C)nnc2C)cc(OC)c1OC	-13.1
COc1ccc(C(c2nnnn2CCc2ccccc2)N2CCN(C)CC2)cc1OC (stereo not drawn)	3.0
O=C(CSc1nnnn1-c1ccccc1)Nc1nc(-c2ccccc2)ns1	-29.5
CC(C)Cn1c2c(c(O)c(C(=O)Nc3ncccc3O)c1=O)CCCC2	7.8
CC(C)(C)c1ccc(C(=O)Nc2cnccn2)cc1	-4.3
CC(=O)C1=C(C)NC(SCC(=O)c2ccc(Cl)cc2)=C(C#N)C1c1ccco1 (stereo not drawn)	-44.6
Nc1nc(NC(=O)c2cccc(S(=O)(=O)N3CCCCCC3)c2)nc(-c2ccccc2)n1	66.3*	HIV RNase H inh-2=9.0
CC(=O)N1CCc2cc(Br)cc(S(=O)(=O)NCC3CCCO3)c21 (stereo not drawn)	-54.9
Brc1ccc(-c2nn3c(-c4ccco4)nnc3s2)o1	7.5
COc1ccc(Cn2nnnc2C(c2cccnc2)N2CCN(c3ccc(O)cc3)CC2)cc1 (stereo not drawn)	80.0*	HIV RNase H inh-2=85.0*
CCOC(=O)c1cccc(NC(=O)CSc2nnc(COc3ccc(Cl)cc3)o2)c1	19.9
Cc1occc1-c1nnc(SCC(=O)Nc2ccccc2)n1C(C)c1ccccc1 (stereo not drawn)	-52.6
CCOC(=O)c1snc(-c2ccc(F)cc2)c1N	-8.0
CCOC(=O)c1sc(N)c(C#N)c1CSc1nnc(C2CCCCC2)n1N	16.3
O=C(CSc1ncn[nH]1)Nc1ccccc1C(=O)O	-6.9
COc1cc(C)c(C#N)c(OC)n1	-1.3
Cc1ccccc1N(Cc1nnc2n1CCCCC2)C(=O)Nc1ccccc1	1.1
COc1cc(-c2nnc(SCC(=O)c3ccc(C)cc3)o2)cc(OC)c1OC	-7.3
COc1cccc(C(c2sc3nc(C)nn3c2O)N2CCc3ccccc3C2)c1 (stereo not drawn)	81.5*	HIV RNase H inh-2=-1.1
CSc1nc(NCc2ccco2)c2c3c(sc2n1)CN(C)CC3	-5.0
CCOC(=O)c1ccc(NC(=O)c2nn(CC)cc2Br)cc1	-2.2
CSc1nc2sc3c(c2c2nnnn12)CC(C)(C)OC3	-8.4
COc1cccc(C2CC(c3ccccc3Cl)n3ncnc3N2)c1 (stereo not drawn)	-25.2
SMILES	HIV RNase H inh-1	others
c1ccc(CNc2ccc3c(c2)ncn3C2CCCCC2)nc1	2.6
Cc1cc(NC(=O)Cn2cnc3c2c(=O)n(C)c(=O)n3C)n(-c2ccccc2)n1	3.5
CCn1c(Cc2ccccc2)nnc1SCC(=O)Nc1nnc(-c2ccccc2)s1	-0.3
Cc1c(C(C)O)nnn1-c1nonc1N (stereo not drawn)	-6.4
CNC(=O)N(c1ccccc1)c1ccccc1	-12.7
CCN(CC)c1ccc(C(=O)Nc2cccc(F)c2)cc1	5.8
O=C1CCCN1CC(CN1CCOCC1)Sc1nc2ccccc2c(=O)n1-c1ccccc1 (stereo not drawn)	-0.8
CC(C)c1nc(N2CCOCC2)c(C#N)c2c1CCC2	-23.2
COc1ccccc1N1CCN(C(=O)Cn2nc(C(F)(F)F)c3c2CCC3)CC1	-0.5
N#Cc1c(C(F)(F)F)cc(C2CC2)[nH]c1=O	1.3
O=C(N1CCCC1)N1CCN(c2ncnc3c(-c4ccc(Cl)cc4)nsc23)CC1	3.0
CC1CC(C)CN(S(=O)(=O)c2ccc(C(=O)NCCCn3ccnc3)cc2)C1 (stereo not drawn)	5.8
CC(C)c1ccc(C2CC(=O)N3CN(C)CSC3=C2C#N)cc1 (stereo not drawn)	72.9*	HIV RNase H inh-2=65.3*
O=C(Nc1ccc(Cl)cc1)N1CCC(c2nc(-c3ccc(F)cc3)no2)CC1	4.1
CC(C)C(c1nnnn1C1CCCCC1)N1CCOCC1 (stereo not drawn)	4.0
CSCSC1=C(C#N)C(c2ccc(Cl)cc2)C(C(C)=O)=C(C)N1 (stereo not drawn)	60.8*	HIV RNase H inh-2=17.7
CCC(=O)N1CCN(c2ccc(Cl)cc2NC(=O)c2ccc(Br)o2)CC1	-0.3
CC(C)(C)C1=Nn2c(nnc2-c2n[nH]c3c2CCC3)SC1	52.8*	HIV RNase H inh-2=34.9
COc1ccc(C(c2sc3nc(C)nn3c2O)N2CCc3ccccc3C2)cc1 (stereo not drawn)	78.6*	HIV RNase H inh-2=4.5
O=S(=O)(Nc1nc2ccccc2nc1Nc1ccc2c(c1)OCCO2)c1cccs1	16.0
Cc1cc(C(=O)Nc2sc3c(c2C#N)CCC3)no1	22.4
Fc1ccc2c(Cl)c(-c3nnc(-c4cccs4)o3)sc2c1	23.3
CCOC(=O)c1sc(NC(=O)C(CC)Sc2nnc3c4ccccc4n(CC)c3n2)nc1C (stereo not drawn)	25.5
O=S(=O)(Nc1cccnc1)c1ccc(Cl)c(C(F)(F)F)c1	-11.4
CCOC(=O)N1CCC(N2CC34C=CC(O3)C(C(=O)O)C4C2=O)CC1 (stereo not drawn)	1.4
SMILES	HIV RNase H inh-1	others
CC12CCC(C(=O)N(c3ccccn3)c3ccccn3)(OC1=O)C2(C)C (stereo not drawn)	5.7
CCc1ccc(C(=O)CSC2=C(C#N)C(c3ccco3)C(C(C)=O)=C(C)N2)cc1 (stereo not drawn)	0.5
Cc1ccc(C2C(C#N)=C(N)SC(N)=C2C#N)o1	80.3*	HIV RNase H inh-2=u
COCCn1cc(C(=O)c2ccccc2OCC(=O)Nc2cc(C)on2)cc(C#N)c1=O	-16.4
COc1ccc(S(=O)(=O)c2ccc(OC)c(OC)c2)cc1OC	-1.0
O=C(CSc1nc2c([nH]c3ccccc32)c(=O)n1-c1cccc(Cl)c1)N1CCOCC1	78.3*	HIV RNase H inh-2=66.7*
CCn1ncc(C2=NOC(C(=O)NCc3ccc(OC)cc3)C2)c1C (stereo not drawn)	-10.8
O=C(CSc1ccc2nnc(-c3ccc(Cl)cc3)n2n1)N1CCN(c2ccccc2)CC1	59.9*	HIV RNase H inh-2=48.1
N#Cc1c(-c2ccccc2)cc(-c2ccco2)c(C#N)c1N	46.4
CCOC(=O)CC1=CC(C)(CC(=O)OCC)C(C#N)(C#N)C(N)=C1C#N (stereo not drawn)	6.6
CCCCS/C(=C(/C#N)C(N)=O)c1cc2c([nH]1)CCCC2	81.1*	HIV RNase H inh-2=-0.2
CCOc1ccc(N2C(=O)CCC2=O)cc1	-1.5
Cc1ccc(NC(=O)NC(=O)N(c2ccccc2)S(C)(=O)=O)cc1	-11.9
c1coc(-c2nc3nc4ccccc4nc3n2-c2ccc3c(c2)OCCO3)c1	-29.3
Cc1cc(N2C(=O)CC(N3CCN(C(c4ccccc4)c4ccccc4)CC3)C2=O)no1 (stereo not drawn)	17.5
CCC(C)(C)n1nnnc1C(c1ccc(O)c(OC)c1)N1CCN(c2nc3ccccc3s2)CC1 (stereo not drawn)	56.4*	HIV RNase H inh-2=41.8
CCn1c(CNC(=O)c2ccco2)nnc1SCC(=O)Nc1cc(C(F)(F)F)ccc1Cl	-1.3
COc1cccc(C2=CC(c3ccccc3)n3ncnc3N2)c1 (stereo not drawn)	-6.2
O=C(O)c1ccccc1S(=O)(=O)Cc1ccccc1	70.8*	HIV RNase H inh-2=14.6
COc1ccc(-n2nnnc2SCC(=O)N2CCOCC2)cc1	-2.3
O=C(c1cc2c(=O)oc3ccccc3c2s1)N1CCN(c2ccccn2)CC1	14.8
Oc1ccc(CC2CC3CCN2CC3)cc1O (stereo not drawn)	8.4
CCOC(=O)C(C)(C)C(=O)C(C)(C)C(O)c1ccccn1 (stereo not drawn)	-8.6
CCC(C)(C)NC(=O)CN(C(=O)CNS(=O)(=O)c1ccc(C)cc1)c1ccc2c(c1)OCCO2	-8.2
CCOC(=O)CSc1nc2cc(C)cc(C)c2cc1C#N	10.2
SMILES	HIV RNase H inh-1	others
Cc1noc(/C=C/N(C)C)c1S(=O)(=O)N1CCCC(C(=O)NCCC2=CCCCC2)C1 (stereo not drawn)	-1.5
COc1ccc(CNc2nc(-c3cccnc3)nn2C(=O)c2cccs2)cc1	-58.7
N#Cc1sc2nc(-c3ccccc3)cc(-c3ccco3)c2c1N	94.6*	HIV RNase H inh-2=-5.3
CCOC(=O)N1CCC(N2C(=O)c3ccccc3C2Nc2ccc(Cl)cn2)CC1 (stereo not drawn)	-2.3
CC(C)(C)c1cc(C(=O)NCc2ccccc2)ccn1	-3.6
COC(=O)C(C)Sc1nc2c(c(=O)n(C)c(=O)n2C)n1CCC(C)C (stereo not drawn)	3.7
CC(C(=O)Nc1ccccn1)N1C(=O)C2C3C=CC(C3)C2C1=O (stereo not drawn)	74.1*	HIV RNase H inh-2=18.2
c1ccc2sc(SN3CCOCC3)nc2c1	79.2*	HIV RNase H inh-2=37.0
